69 compounds from PubChem BioAssay AID589 (National Center for Advancing Translational Sciences (NCATS), 2007) can be followed below.

Among all 59,000 compounds or so, about 6,200 (11%) were called active. Roughly 9% stayed inconclusive and do not appear here. No stated cut-off is given here; in the data, active means max dye-equivalent concentration above about 10 nM; inconclusive means mostly about 1.1 nM to 9.6 nM; inactive means weaker than that. Shown is part of a subset that was picked to be rich in actives.

This test can be described thus: qHTS Assay for Spectroscopic Profiling in 4-MU Spectral Region. The following applies: compound autofluorescence, 340/450 nm, 4-MU equivalents; active compounds read high. An excerpt: NIH Molecular Libraries Screening Centers Network [MLSCN] NIH Chemical Genomics Center [NCGC] […] Occasionally, the artifactual effect may originate from the compounds own spectral or other biophysical properties which generally tend to track its assay concentration. Pre-screening/profiling the library with respect to the compounds spectral properties should help one exclude false positives early on. While the most informative fluorescent profiling data set is obtained by performing a full excitation and emission scan of each well by using a monochromator-based plate reader, such an approach is practical only on a very limited scale as scanning each well requires long time. An alternative approach, applied here, is to perform plate reader scans using selected excitation and emission wavelength pairs to generate a multidimensional relational database that correlates compound concentration and the respective relative fluorescence intensity at a given wavelength set. A standard curve of 4-methylumbelliferone (4-MU) present on each plate as six-point concentration series, was used to compute a normalized fluorescence response, termed dye-equivalent concentration, for each compound at each concentration.
NCGC Assay Protocol Summary: Buffer: 100 mM Tris buffer, pH 8.0 Dye standard plate: The wells in columns 1 through 4 of a Kalypsys polypropylene 1536-well compound plate were filled with standard solutions of fluorophore corresponding to the spectral region of interest. Solutions of 4-MU were placed in the following wells: A1, B1: 3 mM, A2, B2: 300 uM, A3, B3: 30 uM, A4, B4: zero (DMSO), C1, D1: 3 uM, C2, D2: 900 nM, C3, D3: 300 nM, C4, D4: zero (DMSO). Assay Steps: Six uL of buffer were dispensed to 1536-well Greiner black plates. Compounds and dye standards (23 nL) were transferred via Kalypsys PinTool. The plates were incubated for 15 min at room temperature, and then read on ViewLux (Perkin-Elmer) High-throughput CCD imager using 340 nm and 450 nm excitation and emission filter set. Keywords: NIH Roadmap, MLSCN, MLI, MLSMR, qHTS, NCGC, Fluorescent Profiling, 4MU, 4-MU
Consider `CCCCCN(C(=O)NC(=O)Nc1ccccc1OC)S(C)(=O)=O`, for which the max dye-equivalent concentration entry was “inactive”.
For `Cn1c(CCN2CCCCCC2)nc2cc(NC(=O)Nc3ccccc3)ccc21` the value was “inactive”.
For `Cn1c(/C(C#N)=C2/CCCCCN2)nc2ccccc21` the value was 22 nM (active); for `CC(=O)c1cccc(S(=O)(=O)N2CCC(n3nnc4cc(F)ccc43)CC2)c1`, “inactive”.
As for `C#CCN1C(=O)C(O)(CC(=O)c2cc(OC)ccc2OC)c2ccccc21` (centres undefined), the figure is 13 nM (active); as for `Cc1noc(C)c1C(=O)Nc1ccccn1`, “inactive”; as for `COC(=O)c1nc(NC(=O)c2ccc(Cl)cc2)n[nH]1`, “inactive”.
As to `COc1ccccc1C(=O)n1nc(-c2ccccc2)nc1N`, the max dye-equivalent concentration entry was “inactive”.
With `Cc1ccc(C(=O)Nc2ccccc2C(=O)NC2CCCCC2)cc1S(=O)(=O)N1CCOCC1`, the max dye-equivalent concentration entry is “inactive”.
For `COc1ccccc1N1CCN(C(=O)CSc2nnc(-c3ccoc3C)o2)CC1` the value was “inactive”.
For `COc1ccc(CNc2ncncc2-c2ccccc2C)c(OC)c1` the value was “inactive”; for `CCOC(=O)c1c(C)[nH]c(C(=O)COc2ccc3c(c2)OCO3)c1C`, “inactive”.
As for `COc1cc(-c2nn3c(-c4cccc(C)c4)nnc3s2)cc(OC)c1OC`, the figure is 1900 nM (active); as for `CCCOc1ccc(/C(O)=C2/C(=O)C(=O)N(CCN(C)C)C2c2ccc(OC)c(OC)c2)cc1` (centres undefined), “inactive”.
For the compound `O=C(c1cccs1)N1CCN(C(=O)N2CCOCC2)CC1`, the max dye-equivalent concentration result was “inactive”.
As for `CCn1c(CNC(=O)c2ccc(OC)c(OC)c2)nnc1SCC(=O)Nc1ccccc1`, the max dye-equivalent concentration entry was “inactive”.
As for `CC(C)NC(=O)N1CC[C@@]2(CCCN(C(=O)c3cccc(F)c3)C2)C1`, the max dye-equivalent concentration entry is “inactive”.
As for `CC(=O)/C(=N\N=C(N)N)c1ccccc1`, the entry is “inactive”; as for `O=c1oc2cc(O)ccc2cc1-c1ccc(F)cc1`, 95 nM (active).
`CCc1nnc(NC(=O)CSc2nnc(Cc3ccccc3)n2-c2ccc(OC)cc2)s1`: the max dye-equivalent concentration result is “inactive”.
Consider `COc1ccc(Cc2nnc(NS(=O)(=O)Cc3ccccc3)s2)cc1`, for which the max dye-equivalent concentration result was “inactive”.
Consider `Cc1nc(SCC(=O)Nc2cc(C)on2)c2c3c(sc2n1)CCCC3`, for which the max dye-equivalent concentration result was “inactive”.
With `O=C(NCc1ccccn1)c1cnc2sccn2c1=O`, the max dye-equivalent concentration result is “inactive”.
As for `COc1cc(OC)cc(C(=O)Nc2ccc(-c3nc4ccccc4o3)c(O)c2)c1`, the figure is 330 nM (active); as for `CN(C)CCNC(CC(=O)Nc1ccc(Cl)c(Cl)c1)C(=O)O` (centres undefined), “inactive”; as for `Cc1ccc(CNC(=O)CN2CCN(Cc3ccc(Cl)cc3)C2=O)cc1`, “inactive”.
For `CC(C)C(=O)N1c2ccccc2NC2=C(C(=O)CCC2)C1c1ccc(N(C)C)cc1` (centres undefined), the max dye-equivalent concentration entry was “inactive”.
As for `Cc1cc(C)c2cc(CN(Cc3cccs3)Cc3nnnn3CC3CCCO3)c(=O)[nH]c2c1` (centres undefined), the entry is “inactive”; as for `CC1(C)CC(=O)c2cc(OCC(=O)NCC3CCCO3)ccc2O1` (centres undefined), 1700 nM (active).
For `COc1ccc(S(=O)(=O)N2CCCCC2)cc1Br` the value was “inactive”; for `CC(C)OC(=O)C(C#N)c1nc2ccccc2nc1N1CCN(Cc2ccccc2)CC1` (centres undefined), “inactive”; for `C=CCn1c(C)cc(C(=O)CN2C(=O)c3ccccc3C2=O)c1C`, “inactive”.
For `O=C(NC1CCCCC1)C1c2ccccc2C(=O)N1Cc1ccco1` (centres undefined) the value was “inactive”; for `FC(F)(F)c1nnc2sc(-c3ccco3)nn12`, “inactive”.
Take `CCCS(=O)(=O)N1CCN(C(=O)c2cccs2)CC1`: the max dye-equivalent concentration entry was “inactive”.
For `CCc1ccc(Nc2ncc3c(n2)CC(c2ccco2)CC3=O)cc1` (centres undefined) the value was 38 nM (active).
As for `O=C(Nc1c2c(nn1-c1ccc(F)cc1)CS(=O)C2)C12CC3CC(CC(C3)C1)C2` (centres undefined), the entry is “inactive”; as for `CS(=O)(=O)N1CCC2(CC1)CN(Cc1ccccc1)C2`, “inactive”; as for `CSc1sc(C)cc1C1C(C#N)=C(N)N(c2cccnc2)C2=C1C(=O)CCC2` (centres undefined), “inactive”.
With `CC12C(=O)N(n3cnnc3)C(=O)C1C1C=CC2C1` (centres undefined), the max dye-equivalent concentration entry was “inactive”.
As for `CCOc1ccc(C(C)C)cc1S(=O)(=O)n1nc(C)cc1C`, the entry is “inactive”.
On to `COc1cccc(OC)c1OCCN1CCN(C(=O)c2ccco2)CC1`, for which the max dye-equivalent concentration entry is “inactive”.
As for `Cn1c(=O)c2c(nc(CN3CCOCC3)n2Cc2ccccc2)n(C)c1=O`, the entry is “inactive”.
Take `O=C(CC1Nc2ccccc2NC1=O)Nc1ccccc1` (centres undefined): the max dye-equivalent concentration is 89 nM (active).
As for `C=CCSc1nc2ccccc2[nH]1`, the entry is “inactive”; as for `CCN(c1ccccc1)S(=O)(=O)c1cccc(C(=O)O)c1`, “inactive”; as for `CC(C)(C)n1nnc(CCc2nnn(C(C)(C)C)n2)n1`, “inactive”.
`N#CNC1=NCN(CCc2ccccc2)CN1`: the max dye-equivalent concentration entry was “inactive”.
For `CSc1ccc(S(=O)(=O)NCc2ccc(Cl)cc2)cc1`, the max dye-equivalent concentration result was “inactive”.
In the case of `c1ccc(-c2oc3ncnc(N4CCOCC4)c3c2-c2ccccc2)cc1`, the max dye-equivalent concentration was 11 nM (active).
As for `CC(=NCc1ccco1)C1=C(O)c2ccccc2C1=O`, the entry is “inactive”; as for `COc1ccc(O)c(C(=O)c2cnc3onc(C(C)C)c3c2)c1`, “inactive”; as for `CCOc1ccccc1Nc1nnc(SCC(=O)Nc2cc(C)on2)s1`, “inactive”.
For the compound `CCOC(=O)c1sc(NC(=O)c2cc(S(=O)(=O)N3CCOCC3)ccc2C)nc1C`, the max dye-equivalent concentration entry was “inactive”.
For `Cn1c(=O)n(C)c2cc(CNc3ccc(N4CCOCC4)c(C(=O)O)c3)ccc21` the value was 18 nM (active); for `CCOC(=O)N1CCN(C(=O)c2n[nH]c(=O)c3ccccc23)CC1`, “inactive”; for `COc1cccc(NC(=O)C2CCCN2C(=O)OCc2ccccc2)c1` (centres undefined), “inactive”.
In the case of `Cc1ccccc1N1CC(c2nc3ccccc3[nH]2)CC1=O` (centres undefined), the max dye-equivalent concentration result is “inactive”.
For `O=C(NCc1ccco1)c1nc(-c2ccccc2)n(-c2ccccc2)n1` the value was “inactive”; for `CCn1nc(NC(=O)c2ccco2)c2cc3ccc(C)cc3nc21`, 64 nM (active).
For `COc1ccc(Cc2nnc(NC(=O)Cc3cccs3)s2)cc1` the value was “inactive”; for `Cc1ccccc1N1CCN(S(=O)(=O)C[C@@]23CC[C@H](C[C@H]2NC(=O)[C@@H](N)CCS(C)(=O)=O)C3(C)C)CC1`, “inactive”.
For `NCCNCC1CCNCC1` the value was “inactive”; for `CSc1ccc(-c2c(C#N)c(N)nc3c2c(C)nn3-c2ccccc2)cc1`, 360 nM (active).
In the case of `Cc1ccc(-c2nc(COC(=O)c3c(C)noc3C)cs2)cc1`, the max dye-equivalent concentration result was “inactive”.
For `CCOC(=O)N1CCN(C(=O)CN(C2CCCCC2)S(C)(=O)=O)CC1`, the max dye-equivalent concentration entry is “inactive”.
As to `CC(=O)C1=C(O)C(=O)N(c2ccc(S(N)(=O)=O)cc2)C1c1ccccc1F` (centres undefined), the max dye-equivalent concentration was 21 nM (active).
On to `O=C(NCC(F)(F)F)Nc1nnc(C(F)(F)F)s1`, for which the max dye-equivalent concentration entry was “inactive”.
As to `CCOc1ccc(NC(=O)N(CCC(C)C)C(C)c2ccco2)cc1` (centres undefined), the max dye-equivalent concentration result is “inactive”.
